Test results from PubChem BioAssay AID2428 (Vanderbilt High Throughput Screening Facility, 2010).
Results with a measured potency or affinity are listed apart. Active and inactive are the calls of the source.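 The calls were made as follows: active = compound whose fitted concentration response curve has an R squared above 0.5; inactive = the rest.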

Target: Muscarinic acetylcholine receptor M3 (Homo sapiens) (UniProt P20309)
Experiment: human M3 receptor positive allosteric modulation, dose response, selectivity assay for M1 PAM project, cell-based, CHO-K1 hM3, Fluo-4 calcium, ACh EC20 (AID 2428)
Conditions: ACh EC20 potentiation; series mostly up to 30 µM

Sequence of Muscarinic acetylcholine receptor M3 (Homo sapiens) (P20309 whole entry, looked up): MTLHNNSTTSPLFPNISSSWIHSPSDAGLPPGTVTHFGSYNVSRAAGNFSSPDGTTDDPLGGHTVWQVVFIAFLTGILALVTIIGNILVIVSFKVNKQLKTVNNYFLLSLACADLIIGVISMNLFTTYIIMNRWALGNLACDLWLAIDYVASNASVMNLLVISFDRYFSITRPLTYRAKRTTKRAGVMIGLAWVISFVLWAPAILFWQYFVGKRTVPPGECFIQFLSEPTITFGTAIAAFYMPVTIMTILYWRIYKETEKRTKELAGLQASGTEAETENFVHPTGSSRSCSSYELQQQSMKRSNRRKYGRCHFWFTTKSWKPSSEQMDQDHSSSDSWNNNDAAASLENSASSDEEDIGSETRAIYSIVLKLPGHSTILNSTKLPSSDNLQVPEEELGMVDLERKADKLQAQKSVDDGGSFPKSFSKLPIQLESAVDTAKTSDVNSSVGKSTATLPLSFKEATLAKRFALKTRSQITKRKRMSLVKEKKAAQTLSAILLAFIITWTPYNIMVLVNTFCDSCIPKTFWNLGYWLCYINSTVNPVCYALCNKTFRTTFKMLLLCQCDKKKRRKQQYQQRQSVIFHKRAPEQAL

Row | Compound | outcome
1 | Cc1cc(NC(=O)CS(=O)(=O)c2cn(Cc3ccccc3Cl)c3ccccc23)no1 | inactive
2 | O=C1C(=O)N(Cc2ccc(Oc3ccccc3)cc2)c2ccc(OC(F)(F)F)cc21 | inactive
3 | Cc1cc(NC(=O)CS(=O)(=O)c2cn(Cc3cccc(Cl)c3)c3ccccc23)no1 | inactive
4 | Cn1cc(-c2ccc(CN3C(=O)C(=O)c4ccccc43)c(F)c2)cn1 | inactive
5 | Cc1cc(NC(=O)CS(=O)(=O)c2cn(Cc3cccc(-c4ccn(C)n4)c3)c3ccccc23)no1 | inactive
6 | Cc1cc(NC(=O)CS(=O)(=O)c2cn(Cc3cc(Br)ccc3F)c3ccccc23)no1 | inactive
7 | Cc1cc(NC(=O)CS(=O)(=O)c2cn(Cc3cccc(F)c3)c3ccccc23)no1 | inactive
8 | Cn1cc(-c2cc(F)c(CN3C(=O)C(=O)c4ccccc43)c(F)c2)cn1 | inactive
